Compound activity: PubChem BioAssay, National Center for Advancing Translational Sciences (NCATS)
An excerpt weighted towards active compounds, which were near 9.5% of everything screened.
Pf growth 96h = Primary qHTS for delayed death inhibitors of the malarial parasite plastid, 96 hour incubation. P. falciparum luciferase reporter growth, 96 h. Potency, µM (titrated, usually from 28.7 µM), without a hit: at the highest dose activity change, negative = inhibition, actives largely listed as inhibitors. 320,000 tested, 6.9% active; active = well fitted inhibition curve with a large enough effect; inconclusive = small, poorly fitted or top-dose-only effect, or another doubt; inactive = no such curve, though single readings can be large or run the other way; note: % is set by controls: 0 for no effect and ±100 for the full control effect
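Compounds incubated with erythrocytes infected by luciferase-expressing P. falciparum (2% hematocrit, 0.05% parasitemia final) for 96 hours, 37 C in 5% CO2. Growth inhibition scored as decreased luciferase luminescence.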
NS1 inh = qHTS Assay for Inhibitors of Influenza NS1 Protein Function | Potency, µM (top dose mostly 46.1 µM), for the others: at the highest dose activity, positive = more growth | 270,000 tested, 0.4% active; note: actives are rising curves; nearly all actives have a fitted effect of over 50% in size
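In this qHTS, NS1 from influenza A is expressed in budding yeast, where it slows growth. Cells are switched from glucose to 2% galactose medium (pH 6.0, -URA), treated with compound, and growth recovery is read at OD600.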
Pf growth 48h = Primary qHTS for delayed death inhibitors of the malarial parasite plastid, 48 hour incubation; P. falciparum luciferase growth in erythrocytes, 48 h; Potency, µM (series often up to 28.7 µM), for the others: at the top dose activity change, negative = inhibition, usual class: inhibitors; 310,000 tested, 5.9% active; AID 504832, 2011; active = well fitted inhibition curve with a large enough effect; inconclusive = small, poorly fitted or top-dose-only effect, or another doubt; inactive = no such curve, though single readings can be large or run the other way; note: % is set by controls: 0 for no effect and ±100 for the full control effect
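Here the parasites carry a stable luciferase gene and grow inside erythrocytes in Albumax-based RPMI medium with compound for one erythrocytic cycle. Activity is scored as loss of luminescent signal.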
SARS PLpro yeast = qHTS of Yeast-based Assay for SARS-CoV PLP; 330,000 tested, 0.19% active; Potency, µM (series often up to 32.9 µM), for inactives: at the highest dose activity, positive = growth rescue, most hits filed as activators; S. cerevisiae expressing SARS-CoV PLpro, growth rescue; note: 0% is about no effect; nearly all actives have a fitted effect of over 55% in size
RE007 growth inh = qHTS Assay for Inhibitors of the HIV-1 protein Vpr; 360,000 tested, 0.21% active; Potency, µM (highest dose often 92.2 µM), for inactives: top-dose activity change, negative = less growth, hits mostly inhibitors; S. pombe RE007 Vpr strain, BacTiter-Glo ATP luminescence, 24 h; active = well fitted falling curve with a large enough effect; inconclusive = small, poorly fitted or top-dose-only effect; inactive = no such curve, though single readings can be large or run the other way; note: % is set by controls: 0 for no effect and ±100 for the full control effect; nearly all actives have a fitted effect of over 50% in size
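Fission yeast strain RE007, carrying one chromosomally integrated HIV-1 vpr copy, was seeded at OD 0.01 in PMG+AL medium with 23 nL pinned compound. After 24 h at 30 °C and 99% humidity, viability was read by BacTiter-Glo luminescence.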
* marks the source's active call; other numbers are inactive results; ? = inconclusive; / = not tested or not shown; [ ] = another dose, or the depositor's remark. Unless noted, calls come from the whole dose curve. Potency is the fitted concentration of half-maximal effect.

SMILES | Pf growth 96h | NS1 inh | Pf growth 48h | SARS PLpro yeast | RE007 growth inh
COc1ccc(CNc2cccc(F)c2)cc1Br | -23% | -60% | / | -26% | -4%
Cc1ncc(CO)c(/C=N/NC(=O)c2ccc(O)cc2)c1O | ? | ? | 2.1µM* | 16% | 13%
COc1ccc(NC(=O)c2sccc2SCc2cccc(C(F)(F)F)c2)cc1 | ? | 5% | ? | -3% | 6%
O=C(NC1CCCCC1)C(c1ccc2ncccc2c1)N(Cc1ccccc1)C(=O)c1ccc2c(c1)OCCO2 (stereo unspecified) | 10µM* | 1% | 13µM* | -3% | -6%
O=C(C1CC1)N1CCc2cc(Br)cc(S(=O)(=O)N3CCOCC3)c21 | 37% | -37% | 5.2µM* | -23% | 17%
O=C(N/C(=C/c1cn(-c2ccccc2)nc1-c1ccccc1)C(=O)N1CCOCC1)c1ccc(Cl)cc1Cl | ? | 9% | 6.6µM* | 8% | -5%
c1ccc(Cn2c(SCc3cn4cccnc4n3)nnc2-c2ccco2)cc1 | 12µM* | -8% | 27% | -9% | -13%
Cc1ccc(C)c(Oc2cc(NN3CCCCC3)c([N+](=O)[O-])cc2[N+](=O)[O-])c1 | 53% | -6% | 12% | 1% | -9%
CCCn1c(SCCC(=O)O)nc2ccccc21 | 414% | 1% | 39% | 1% | 1%
Cn1c(C(=O)NC2CCCCC2)cc2sccc21 | / | -12% | 70% | 5% | 6%
Cc1cc(S(=O)(=O)NC2CCCCC2)ccc1OCC(=O)NCc1ccccn1 | ? | -4% | 13µM* | 6% | 25%
CCCn1c(CC)nc([N+](=O)[O-])c1S(=O)(=O)c1ccccc1 | ? | -37% | 10µM* | -12% | 3%
COCCC(=O)N1CCC(Oc2ccc(C(=O)N3C[C@H]4CC[C@H]3C4)cc2)CC1 | 9% | 5% | 29% | -2% | 11%
COc1cc2nc(=S)n3[nH]c(COc4ccccc4C)nc3c2cc1OC | -8% | 13% | ? | 3% | -19%
CC1CCC(NC(=O)CN2C(=O)C3CCCN3c3ncc(Cl)cc32)CC1 (stereo unspecified) | / | ? | 3.7µM* | -2% | /
C#CCOCCOCCOCCNc1nc(N2CCN(C(=O)CCCCCCCCCCNC(=O)[C@H](CCCCN)n3cc(C[C@@H](C)CC)nn3)CC2)nc(N2CCN(C(=O)CCCCCCCCCCNC(=O)[C@H](CCCCN)n3cc(C[C@@H](C)CC)nn3)CC2)n1 | / | / | / | / | 16%
CCOc1ccc(NC(=O)[C@@H](NC(=O)c2ccccc2Br)C(C)C)cc1 | 15µM* | 5% | / | 8% | 2%
Cn1cc(-c2coc3c(C(=O)NCc4cccs4)cccc23)cn1 | / | / | / | / | -3%
Cc1cc(C)c2cc(C#N)c(NCCNC(=O)c3cccnc3)nc2c1 | / | / | / | / | -4%
O=C1NC(c2ccccc2)N=C2Oc3ccccc3C=C12 (stereo unspecified) | / | / | / | / | -5%
CCOc1ccc(NC(=O)c2ccc(OCC3CCCO3)cc2)cc1S(=O)(=O)N(CC)CC (stereo unspecified) | 10µM* | / | 10µM* | -4% | -4%
O=c1cc(N2CCOCC2)oc2c(-c3ccccc3)cccc12 | / | 0% | / | / | /
CC(C)c1ccc(NC2CCCN(C(=O)CCN3CCCCC3=O)C2)cc1 (stereo unspecified) | ? | -4% | 5% | ? | -11%
COc1ccc(OC2C(=O)N(Cc3ccc(F)cc3)C2c2cc(OC)c(OC)c(OC)c2)cc1 (stereo unspecified) | 25% | -8% | 3.7µM* | 24% | -5%
CC1Sc2ccc(S(=O)(=O)N3CCC(C(=O)NCCc4ccccc4)CC3)cc2NC1=O (stereo unspecified) | ? | -5% | 12µM* | -2% | 8%
SMILES | Pf growth 96h | NS1 inh | Pf growth 48h | SARS PLpro yeast | RE007 growth inh
CC1CCN(C2CC(=O)N(c3ccccc3)C2=O)CC1 (stereo unspecified) | 30% | -46% | 15% | -7% | 20µM*
COCc1cc(=O)n2[nH]cc(-c3ccsc3)c2n1 | 14% | 0% | -13% | -1% | -6%
COC(=O)C1=C(C)N(Cc2ccccc2)C(=S)N[C@H]1CCc1ccccc1 | -6% | 13% | ? | 12% | /
Cc1cc(C)n(-c2nc(SCCN(C)C)c3c4c(sc3n2)CCCC4)n1 | 12µM* | -209% | ? | -11% | 10%
CCOc1ccc(CCNC(=O)COC(=O)c2cc(OC)c(OC)c(OC)c2)cc1OCC | -27% | / | ? | -1% | /
CNc1ncnc2c1ncn2[C@@H]1O[C@H](CO)[C@H](O)[C@H]1O | / | -7% | / | / | /
Cc1cccc(-n2ncc3c(NCCc4ccc(S(N)(=O)=O)cc4)ncnc32)c1 | 10µM* | -6% | / | -1% | -16%
CC(=O)N1CCc2c(sc(NC(=O)C3CCCN3S(=O)(=O)c3cccs3)c2C(N)=O)C1 (stereo unspecified) | ? | / | ? | -1% | -8%
COc1ccc(NC(=O)COc2ccccc2Cc2ccccc2)cc1S(=O)(=O)N1CCOCC1 | 5.2µM* | / | 12µM* | -1% | -12%
O=C(CN1CCCCC1)Nc1cc(S(=O)(=O)N2CCOCC2)ccc1N1CCCC1 | ? | / | -3% | -1% | -6%
Cc1ccc(S(=O)(=O)N2CC(O)C2)cc1 | 0% | / | 8% | -2% | 2%
Brc1ccc2nc(C3CCCCC3)c(CC3CCCCC3)n2c1 | / | / | / | / | -1%
COc1ccc(Oc2ccc(S(=O)(=O)N3CCCCC3)cc2S(=O)(=O)N2CCCCC2)cc1 | ? | -2% | 10µM* | 1% | -8%
O=C(CCSc1ccc(Cl)cc1)NC1CCCC1 | 5.9µM* | 2% | 25% | -2% | 2%
Cc1csc2nc(O)c(C(=O)NCCCc3ccccc3)c(=O)n12 | 48% | / | -1% | 4% | -16%
Cc1ccnc(NC(=O)Nc2cccc(F)c2)c1 | 7.4µM* | -10% | 222% | -2% | 9%[3.69 µM]
Cc1cccn2cc(-c3ccc(S(=O)(=O)N4CCCCC4)cc3)nc12 | 10µM* | 1% | 17% | -2% | -13%
COc1cccc(CN(C)C(=O)C(CCSC)NS(=O)(=O)c2ccc3c(c2)OCCO3)c1OC (stereo unspecified) | ? | / | 12µM* | -2% | -1%
Cc1noc(C)c1CSc1nc2sc(C)c(C)c2c(=O)n1C1CCCC1 | / | -6% | 4.1µM* | -3% | 0%[3.69 µM]
O=C(NC(=S)Nc1cccc([N+](=O)[O-])c1)C1CCCCC1 | -17% | 10% | 6% | -4% | 2%
CCCCN(CCCC)Cc1cc(=O)oc2cc(C)c(Cl)cc12 | / | / | / | / | -21%
Cn1c(-c2ccccc2O)cc2ccccc21 | 5.2µM* | 0% | 3.7µM* | -40% | -17%
CCOC(=O)O[C@]1(C(=O)OCCl)CC[C@@H]2[C@H]3CCC4=CC(=O)C=C[C@]4(C)[C@@H]3[C@@H](O)C[C@@]21C | -21% | / | -19% | / | /
